According to PubChem BioAssay AID777 (Sanford-Burnham Center for Chemical Genomics, 2007):
Among all 96,000 compounds or so, about 19,000 (20%) were called active.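 How the source made its calls: active means blocking of liver enzyme CYP2C9 beyond about 50% at 5 µM (limit read from the data); inactive means the rest.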 A selection follows.

molecular target: Cytochrome P450 2C9 (Homo sapiens) (UniProt P11712); assay: blockers of cytochrome P450 2C9 activity – biochemical, luminescence, ADME assay, primary screen (AID 777); conditions: CYP2C9 Supersomes, luciferin-H conversion, at 5 µM, active compounds read high
Sequence (P11712 whole entry, looked up): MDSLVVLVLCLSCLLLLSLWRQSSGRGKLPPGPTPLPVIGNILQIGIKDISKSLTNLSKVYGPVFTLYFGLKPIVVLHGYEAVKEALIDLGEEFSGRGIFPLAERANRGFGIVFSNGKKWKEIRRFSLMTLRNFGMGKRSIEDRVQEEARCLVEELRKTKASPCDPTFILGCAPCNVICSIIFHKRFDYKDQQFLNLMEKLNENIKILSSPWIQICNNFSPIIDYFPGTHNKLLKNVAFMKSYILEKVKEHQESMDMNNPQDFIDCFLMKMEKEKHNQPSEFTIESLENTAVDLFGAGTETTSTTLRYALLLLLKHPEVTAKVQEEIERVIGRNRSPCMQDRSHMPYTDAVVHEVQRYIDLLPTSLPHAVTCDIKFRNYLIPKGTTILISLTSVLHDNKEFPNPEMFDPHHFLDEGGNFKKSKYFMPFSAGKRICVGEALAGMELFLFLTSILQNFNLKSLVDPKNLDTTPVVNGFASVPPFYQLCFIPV

Which inhibition does the source give for COc1ccccc1C(=O)Nc1nc2nc(-c3ccccc3)cc(=O)n2[nH]1 here?
Its inhibition is 42% (inactive).

For Cc1cc(C(F)(F)F)n2ncc(-c3ccccc3)c2n1, which inhibition is on record?
The inhibition was 0.4% (inactive).

For CCOc1ccc(Nc2nc(Cc3nnc(SCC(=O)NC4CCCC4)n3C)cs2)cc1, which inhibition is on record?
Its inhibition is 65.6% (active).

How did the inhibition turn out when C/C(=N\NS(=O)(=O)c1cccc([N+](=O)[O-])c1)c1cc2ccccc2o1 was run?
Its inhibition is 91.4% (active).

With COc1cc(-c2noc(C3CCCN(S(=O)(=O)c4cccc(Cl)c4)C3)n2)cc(OC)c1OC (stereo not drawn) as the compound, how does the inhibition read?
The inhibition was 85.3% (active).

With CC(c1ccco1)N(C(=O)c1ccc(S(=O)(=O)N2CCCCC2)cc1)c1ccccn1 (stereo not drawn) as the compound, how does the inhibition read?
Its inhibition is 56.9% (active).

For Cc1nc(C)c2c(c1C(F)(F)F)-c1ccccc1C2(F)F, which inhibition is on record?
The inhibition was -9.6% (inactive).

For CCS(=O)(=O)n1nc(-c2ccc(OC)cc2)nc1SC, which inhibition is on record?
The inhibition was 42.2% (inactive).

How did the inhibition turn out when O=C(O)Cc1ccc(NC(=O)c2cccs2)cc1 was run?
Its inhibition is -6.9% (inactive).

How did the inhibition turn out when O=C(OCN1C(=O)c2ccccc2C1=O)/C(=C\c1ccco1)NC(=O)c1ccccc1 was run?
The inhibition was 14% (inactive).

For COCCCN1C(=O)C(=O)/C(=C(/O)c2ccc3c(c2)CC(C)O3)C1c1cccnc1 (stereo not drawn), which inhibition is on record?
Its inhibition is -1% (inactive).

How did the inhibition turn out when CC(C)CNC(=S)NNC(=O)c1ccccc1OC(F)F was run?
Its inhibition is 3.6% (inactive).

How did the inhibition turn out when CCn1c(SCC(=O)Nc2nccs2)nnc1-c1ccncc1 was run?
Its inhibition is 28% (inactive).

Which inhibition does the source give for CCOc1ccc(Nc2oc(Cc3ccccc3)nc2C#N)cc1 here?
Its inhibition is 78.1% (active).

Which inhibition does the source give for Cc1c(NC(=O)c2coc(=O)c(Br)c2)c(=O)n(-c2ccccc2)n1C here?
The inhibition was -1.3% (inactive).

For O=C1CC(c2cccc(F)c2)C2=C(CCCC2=O)N1 (stereo not drawn), which inhibition is on record?
The inhibition was 12.1% (inactive).

For Cc1cc([N+](=O)[O-])ccc1NCc1cccc([N+](=O)[O-])c1, which inhibition is on record?
The inhibition was -1.6% (inactive).

Which inhibition does the source give for O=C(CSc1nc2cc3c(cc2c(=O)n1CCC1=CCCCC1)OCO3)NCc1ccco1 here?
Its inhibition is 8.9% (inactive).

How did the inhibition turn out when CC(C)N(C(=O)COC(=O)c1ccccc1C(=O)N1CCN(c2ccc(F)cc2)CC1)C(C)C was run?
The inhibition was 39.5% (inactive).

Which inhibition does the source give for Cc1[nH]n(-c2ccccc2)c(=O)c1CCOC(=O)c1ccc(C(F)(F)F)cc1 here?
The inhibition was -11.8% (inactive).

How did the inhibition turn out when CC1CCN(CC(=O)c2c[nH]c3ccccc23)CC1 was run?
The inhibition was 4.9% (inactive).

For CCOC(=O)CSc1nnc(CNC(=O)Cc2ccccc2)n1-c1ccccc1OC, which inhibition is on record?
The inhibition was 8.6% (inactive).

For CCCNC(=O)CN(Cc1ccccc1F)S(=O)(=O)c1ccc(C)cc1, which inhibition is on record?
The inhibition was 74.3% (active).

How did the inhibition turn out when COc1ccc(N/N=C2/CCCCC2=O)cc1 was run?
Its inhibition is -10.8% (inactive).

CCOC(=O)CNC(=O)CSc1nnc(-c2cccc(OC)c2)n1CC was tested. Which inhibition did it give?
Its inhibition is 9.9% (inactive).

Which inhibition does the source give for Cc1ccc(S(=O)(=O)c2ccc(Oc3ccccc3)cc2)cc1 here?
Its inhibition is -5.1% (inactive).

Which inhibition does the source give for CN(C(=O)C1CCOC1)c1nnc(-c2cccnc2)s1 (stereo not drawn) here?
Its inhibition is 0.8% (inactive).

How did the inhibition turn out when CCC(=O)OCc1c(C(F)(F)F)nn(C)c1Oc1cccc(C(F)(F)F)c1 was run?
The inhibition was 34% (inactive).

How did the inhibition turn out when CC(=O)c1ccc(OCCN2CCOCC2)cc1 was run?
Its inhibition is 9.9% (inactive).

COc1cc(C2C3C(=O)N(c4ccccc4)C(=O)C3ON2c2ccccc2)ccc1O (stereo not drawn) was tested. Which inhibition did it give?
Its inhibition is 69.1% (active).

Which inhibition does the source give for N=c1ccn(CC(=O)NC(N)=O)c2ccccc12 here?
The inhibition was -0.4% (inactive).

For CC(C)(C)NC(=O)Cn1nnc(-c2ccccc2Cl)n1, which inhibition is on record?
The inhibition was -42.7% (inactive).

C=CCn1c(SCc2c(C(=O)OC)sc(N)c2C(=O)OC)nnc1-c1ccc(Cl)cc1 was tested. Which inhibition did it give?
The inhibition was 79% (active).

With O=c1c2ccccc2nc2n1C(CSc1ccc(F)cc1)CN2 (stereo not drawn) as the compound, how does the inhibition read?
The inhibition was 1.1% (inactive).

With Cc1ccc(-n2nc3cc(Cl)c(NC(=O)c4ccco4)cc3n2)cc1 as the compound, how does the inhibition read?
Its inhibition is 15.7% (inactive).

How did the inhibition turn out when COc1ccccc1NC(=O)CN1CCN(S(=O)(=O)c2ccc(Br)cc2)CC1 was run?
Its inhibition is -0.8% (inactive).

COc1cccc(C(=O)Nc2ccc(N3CCCC3)cc2)c1 was tested. Which inhibition did it give?
Its inhibition is 11.9% (inactive).

Which inhibition does the source give for COc1ccccc1N1CCN(C(=O)CSc2nnc(-c3ccoc3C)o2)CC1 here?
Its inhibition is 25.8% (inactive).

CCOC(=O)N1CCN(C(=O)CSc2nnc(-c3c[nH]c4ccccc34)n2CCOC)CC1 was tested. Which inhibition did it give?
Its inhibition is 14.7% (inactive).

How did the inhibition turn out when Cc1ccc(NC(=O)CCNS(=O)(=O)c2ccc3c(c2)oc(=O)n3C)cc1C was run?
The inhibition was -21.7% (inactive).

How did the inhibition turn out when COc1ccc(C(=O)c2c(C)oc3cc([N+](=O)[O-])c(O)c([N+](=O)[O-])c23)cc1 was run?
The inhibition was 79.8% (active).

With COc1ccc(-n2c(Cc3cccn3C)nnc2SCC(=O)Nc2cc(C)cc(C)c2)cc1 as the compound, how does the inhibition read?
The inhibition was 28.5% (inactive).

COC(=O)Cc1nc2ccccc2[nH]1 was tested. Which inhibition did it give?
The inhibition was 7.9% (inactive).

For COc1ccc2c(c1OC)C(=O)OC2Nc1nc(-c2ccccc2)cs1 (stereo not drawn), which inhibition is on record?
Its inhibition is 8.8% (inactive).

With CC(C)c1ccc(NC(=O)NC2CCCCC2)cc1 as the compound, how does the inhibition read?
The inhibition was -33.8% (inactive).

With CN(C)/C=C1\C=C(c2ccccc2)OC1=O as the compound, how does the inhibition read?
Its inhibition is -1.5% (inactive).

With CC(=O)c1c(N)n(C)c(=O)n(C)c1=O as the compound, how does the inhibition read?
The inhibition was 21.6% (inactive).

With O=C(Cn1c(=O)n(Cc2ccco2)c(=O)c2ccccc21)NCC1CCCO1 (stereo not drawn) as the compound, how does the inhibition read?
Its inhibition is 57.3% (active).

Cc1cc2cc(CN(Cc3cccs3)Cc3nnnn3CC3CCCO3)c(=O)[nH]c2cc1C (stereo not drawn) was tested. Which inhibition did it give?
Its inhibition is -32.2% (inactive).

COc1ccc(CC(=O)Nc2ccc(-c3nnc(-c4ccccc4)o3)cc2)cc1 was tested. Which inhibition did it give?
The inhibition was 19% (inactive).

How did the inhibition turn out when CCOC(=O)c1cc(-c2ccc(Cl)s2)nc2c1c(C)nn2C was run?
Its inhibition is 32.3% (inactive).

How did the inhibition turn out when CCOc1ccc(C(=O)NC2CCN(S(=O)(=O)CC)CC2)cc1 was run?
The inhibition was 2.4% (inactive).

For c1ccc(CCN2CN=C(Nc3nc4ccccc4o3)NC2)cc1, which inhibition is on record?
Its inhibition is 6.5% (inactive).

How did the inhibition turn out when C=CCn1c(SCc2c(C)noc2C)nc2sc3c(c2c1=O)CCC(C)C3 (stereo not drawn) was run?
Its inhibition is 92.7% (active).

How did the inhibition turn out when COC(=O)C(C)C1Sc2ccccc2NC1=O (stereo not drawn) was run?
Its inhibition is 2.8% (inactive).

C=CCNC(=O)c1cc(-c2ccccc2O)on1 was tested. Which inhibition did it give?
Its inhibition is -48.2% (inactive).

How did the inhibition turn out when O=C1N=C(N2CCOCC2)S/C1=C\C=C/c1ccccc1 was run?
The inhibition was -28.7% (inactive).

With COc1ccc(NC(=O)C2CCCN(S(=O)(=O)c3cccc4cccnc34)C2)cc1 (stereo not drawn) as the compound, how does the inhibition read?
The inhibition was -49.2% (inactive).

Which inhibition does the source give for CC(C)C(=O)Nc1nnc(Sc2ccc(N(C)C)cc2)s1 here?
Its inhibition is -3.9% (inactive).

For Cc1cc2ccccc2n2c(SCC(=O)N3CCN(C(=O)c4ccco4)CC3)nnc12, which inhibition is on record?
The inhibition was -4.3% (inactive).

Which inhibition does the source give for O=C(CCc1ccccc1)Nc1cccc(-c2nnc(-c3ccco3)o2)c1 here?
Its inhibition is 19.3% (inactive).

With O=C(Nc1ccc(F)c(Cl)c1)C1CCN(S(=O)(=O)c2cccnc2)CC1 as the compound, how does the inhibition read?
The inhibition was 9.3% (inactive).

With Cc1oc2nc(SCC(=O)NCc3cccnc3)nc(N)c2c1C as the compound, how does the inhibition read?
Its inhibition is 14.4% (inactive).
